# Laboratory results reported in paper PMC13423814.
# Tests used:
# [1] = target: Heterogeneous nuclear ribonucleoprotein A/B (UniProt Q99729)
# [2] = target: Heterogeneous nuclear ribonucleoprotein A0 (UniProt Q13151)
# [3] = target: Heterogeneous nuclear ribonucleoprotein U (UniProt Q00839)
# [4] = target: Non-POU domain-containing octamer-binding protein (UniProt Q15233)
# [5] = target: Polypyrimidine tract-binding protein 1 (UniProt P26599)
# [6] = target: Heterogeneous nuclear ribonucleoproteins C1/C2 (UniProt P07910)
# Histone H4 = Histone H4 (UniProt P62805)
substance,measurement,setting,value
"Heterogeneous nuclear ribonucleoproteins C1/C2, P07910",listed as a hit,[1],yes
same,listed as a hit,[2],yes
same,listed as a hit,[3],yes
same,listed as a hit,[4],yes
same,listed as a hit,[5],yes
"Heterogeneous nuclear ribonucleoprotein R, O43390",listed as a hit,[6],yes
"SWI/SNF-related matrix-associated actin-dependent regulator of chromatin subfamily A member 2, P51531",listed as a hit,Histone H4,yes
